Experimental findings from PubChem BioAssay are described below.

Assay [1] deals with Plasmodium falciparum Sir2 (PF13_0152, Sir2A). Nature of the assay: pfSir2 binders on small-molecule microarrays, primary screen, biochemical, small-molecule microarray, 635 nm fluorescence (AID 1098).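 Also: score merges spot fluorescence intensity with its signal-to-noise ratio.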 The following applies: small-molecule microarray binding, fluorescence 635 nm; higher = more signal.
Assay [2] in a line: small-molecule microarray binders of probe aDKK1, primary screen, biochemical, biotinylated probe, 635/667 nm fluorescence (AID 1099).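 Also: score merges 667nm spot fluorescence with signal to noise across triplicate slides.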 The conditions noted are these: higher = more signal.
Assay [3] is described as follows: small-molecule microarray binders of probe aCHRDL2, primary screen, biochemical, biotinylated probe, 635/667 nm fluorescence (AID 1100). The conditions noted are these: higher = more signal.
A short description of assay [4]: splicing luciferase reporter signal modulators, primary screen, spliceosome inhibition project, cell-based, HEK293, splice +/- reporter (AID 1101).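 Also: HEK293 cells carrying a splicing-competent luciferase reporter gene; test concentration not given here.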 The conditions noted are these: luminescence, 24 h, higher = more signal, called active from +8 up or from −8 down. A general note: Reporter assays use an easily measured gene product as a stand-in for the process of interest.

Assay [5] addresses Fibroblast growth factor 10 (Homo sapiens) (UniProt O15520). Briefly: FGF10 binders on small-molecule microarrays, primary screen, biochemical, small-molecule microarray, 635 nm fluorescence (AID 1102). The following applies: FGF10 binding, fluorescence 635 nm, higher = more signal.
For assay [6], the system named is glycogen synthase kinase-3 (GSK3A per assay name; protocol says GSK3B). Briefly: GSK3 binders on small-molecule microarrays, primary screen, biochemical, small-molecule microarray, 635 nm fluorescence, GSK3A (AID 1103). Also: the record names both GSK3A and GSK3B. The conditions noted are these: small-molecule microarray binding, fluorescence 635 nm; higher = more signal.
In assay [7] the target is Epidermal growth factor receptor (Homo sapiens) (UniProt P00533). Briefly: EGFR binders on small-molecule microarrays, primary screen, biochemical, small-molecule microarray, 635 nm fluorescence (AID 1104).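 Also: score merges 667 nm emission intensity with spot signal to noise over triplicate slides.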 The conditions noted are these: EGFR binding, higher = more signal.
Assay [8] addresses Follistatin-related protein 3 (Homo sapiens) (UniProt O95633). Briefly: FSTL3 binders on small-molecule microarrays, primary screen, biochemical, small-molecule microarray, 635 nm fluorescence (AID 1105).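 Also: score merges emission near 667 nm and signal to noise per printed spot across three slides.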 The following applies: FSTL3 binding, higher = more signal.
Assay [9] concerns the target Dickkopf-related protein 1 (Homo sapiens) (UniProt O94907). Nature of the assay: DKK1 binders on small-molecule microarrays, primary screen, biochemical, small-molecule microarray, 635 nm fluorescence scan (AID 1106).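 Also: score merges emission near 667 nm with signal to noise over three replicate slides.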 The conditions noted are these: DKK1 binding, higher = more signal.
Assay [10] concerns Inhibin beta A chain (activin A). Nature of the assay: INHBA (activin A) binders on microarrays, primary screen, biochemical, small-molecule microarray, 635 nm fluorescence scan (AID 1107).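 Also: mouse activin A protein probed at 4.33 µg/mL on printed slides; score merges bound-protein fluorescence near 667 nm with spot signal-to-noise.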 The following applies: small-molecule microarray binding, higher = more signal.
In assay [11] the test system is Human papillomavirus type 1a protein E7 (residues 44-93). Briefly: HPV1a E7 fragment binders on microarrays, primary screen, biochemical, small-molecule microarray, residues 44-93, 635 nm fluorescence (AID 1108).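 Also: E7 fragment applied at 1 µg/mL in TBST for 1 h at 4 C; score combines spot fluorescence with its signal to noise ratio.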 The conditions noted are these: small-molecule microarray binding, fluorescence 635 nm; higher = more signal.
The nature of assay [12]: modulators of HCV replicon luciferase signal, primary screen, HCV replication inhibitor project, Huh7 cells, luciferase reporter (AID 1109).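 Also: huh7 hepatoma cells harbouring a luciferase neomycin HCV replicon reporter; luciferase luminescence as measure of HCV replicon replication; test concentration not given here.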 The conditions noted are these: 48 h, higher = more signal. In general terms: A replicon is a self-replicating genome or part of one, used to study replication in cells.
For assay [13], the target named is Left-right determination factor 2 (Homo sapiens) (UniProt O00292). Nature of the assay: LEFTY2 binders on small-molecule microarrays, primary screen, biochemical, small-molecule microarray, 635 nm fluorescence scan (AID 1110). The conditions noted are these: LEFTY2 binding, higher = more signal.
For assay [14], the target named is Calmodulin-1 (Homo sapiens) (UniProt P0DP23). Briefly: CALM1 binders on microarrays, EGTA buffer, profiling panel, biochemical, small-molecule microarray, Cy5-labelled CALM1 (AID 1111).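 Also: labelled calmodulin applied in Tris saline Tween buffer holding calcium plus EGTA and DTT.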 The following applies: Cy5-CALM1 binding fluorescence, higher = more signal.
Assay [15] shares this target. Nature of the assay: calcium-bound CALM1 binders on microarrays, profiling panel, artefact control for SMM control-protein annotation, biochemical, small-molecule microarray, Cy5-labelled CALM1, plus calcium (AID 1112).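 Also: score merges spot fluorescence with signal to noise from triplicate slides.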 The following applies: Cy5-CALM1 binding fluorescence, higher = more signal.
Assay [16] can be described thus: small-molecule microarray binders of probe aWnt5a, primary screen, biochemical, biotinylated probe, 635/667 nm fluorescence (AID 1113).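 Also: score merges 667 nm fluorescence intensity with signal-to-noise per printed feature.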 The following applies: higher = more signal.
A short description of assay [17]: small-molecule microarray binders of probe aShh, primary screen, biochemical, biotinylated probe, 635/667 nm fluorescence (AID 1114).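 Also: probe is biotin-labelled aShh protein from a stem cell growth factor screen; measures binding of labelled protein to compounds printed on the slide; score merges feature fluorescence at 667 nm with signal-to-noise.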 The following applies: higher = more signal.
The nature of assay [18]: small-molecule microarray binders of probe aNog, primary screen, biochemical, biotinylated probe, 635/667 nm fluorescence (AID 1115).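 Also: probe is biotinylated aNog protein used at 0.15 µg/mL for 1 h at 4 C; z-score combines 667 nm fluorescence of each spot with its signal to noise.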 The following applies: higher = more signal.
Assay [19] deals with Torsin-1A-interacting protein 1 (Homo sapiens) (UniProt Q5JTV8). Nature of the assay: LAP1 binders from COS7 cell lysate, primary screen, small-molecule microarray, 635/667 nm fluorescence (AID 1116). The conditions noted are these: COS7-hLAP1 lysate binding, 635 nm fluorescence, higher = more signal.
The target of assay [20] is Alpha-bungarotoxin (Bungarus multicinctus) (UniProt P60615). Nature of the assay: alpha-bungarotoxin binders on microarray, profiling panel, artefact control for SMM control protein annotation, biochemical, small-molecule microarray, Alexa647 label, 635/667 nm fluorescence (AID 1117). The following applies: alpha-BTX-A647 binding fluorescence, higher = more signal.

Molecules are shown by their SMILES. Active and inactive are the calls of the source.

Dickkopf-related protein 1 (Homo sapiens), sequence (O94907 whole entry, looked up): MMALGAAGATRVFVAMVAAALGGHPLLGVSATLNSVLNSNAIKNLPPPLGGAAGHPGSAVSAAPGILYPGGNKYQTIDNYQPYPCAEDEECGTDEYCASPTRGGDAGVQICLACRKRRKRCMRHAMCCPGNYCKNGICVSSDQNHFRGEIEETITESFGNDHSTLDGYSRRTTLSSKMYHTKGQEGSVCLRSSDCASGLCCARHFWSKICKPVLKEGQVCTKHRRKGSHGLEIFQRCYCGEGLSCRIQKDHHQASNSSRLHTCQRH
Alpha-bungarotoxin (Bungarus multicinctus), sequence (P60615 whole entry, looked up): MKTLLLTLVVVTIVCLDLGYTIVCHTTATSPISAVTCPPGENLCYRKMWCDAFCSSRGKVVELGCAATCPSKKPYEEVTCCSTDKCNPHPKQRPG
Left-right determination factor 2 (Homo sapiens), sequence (O00292 whole entry, looked up): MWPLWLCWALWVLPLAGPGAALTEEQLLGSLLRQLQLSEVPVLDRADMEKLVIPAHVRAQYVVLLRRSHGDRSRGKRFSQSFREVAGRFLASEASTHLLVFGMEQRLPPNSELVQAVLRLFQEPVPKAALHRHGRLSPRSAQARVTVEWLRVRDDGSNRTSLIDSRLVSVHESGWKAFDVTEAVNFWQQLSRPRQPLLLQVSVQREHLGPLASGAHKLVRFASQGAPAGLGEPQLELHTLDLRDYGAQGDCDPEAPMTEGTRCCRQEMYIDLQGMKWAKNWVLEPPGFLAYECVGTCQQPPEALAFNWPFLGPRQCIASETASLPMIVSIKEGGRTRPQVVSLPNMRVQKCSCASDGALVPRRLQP
Epidermal growth factor receptor (Homo sapiens), sequence (P00533 whole entry, looked up): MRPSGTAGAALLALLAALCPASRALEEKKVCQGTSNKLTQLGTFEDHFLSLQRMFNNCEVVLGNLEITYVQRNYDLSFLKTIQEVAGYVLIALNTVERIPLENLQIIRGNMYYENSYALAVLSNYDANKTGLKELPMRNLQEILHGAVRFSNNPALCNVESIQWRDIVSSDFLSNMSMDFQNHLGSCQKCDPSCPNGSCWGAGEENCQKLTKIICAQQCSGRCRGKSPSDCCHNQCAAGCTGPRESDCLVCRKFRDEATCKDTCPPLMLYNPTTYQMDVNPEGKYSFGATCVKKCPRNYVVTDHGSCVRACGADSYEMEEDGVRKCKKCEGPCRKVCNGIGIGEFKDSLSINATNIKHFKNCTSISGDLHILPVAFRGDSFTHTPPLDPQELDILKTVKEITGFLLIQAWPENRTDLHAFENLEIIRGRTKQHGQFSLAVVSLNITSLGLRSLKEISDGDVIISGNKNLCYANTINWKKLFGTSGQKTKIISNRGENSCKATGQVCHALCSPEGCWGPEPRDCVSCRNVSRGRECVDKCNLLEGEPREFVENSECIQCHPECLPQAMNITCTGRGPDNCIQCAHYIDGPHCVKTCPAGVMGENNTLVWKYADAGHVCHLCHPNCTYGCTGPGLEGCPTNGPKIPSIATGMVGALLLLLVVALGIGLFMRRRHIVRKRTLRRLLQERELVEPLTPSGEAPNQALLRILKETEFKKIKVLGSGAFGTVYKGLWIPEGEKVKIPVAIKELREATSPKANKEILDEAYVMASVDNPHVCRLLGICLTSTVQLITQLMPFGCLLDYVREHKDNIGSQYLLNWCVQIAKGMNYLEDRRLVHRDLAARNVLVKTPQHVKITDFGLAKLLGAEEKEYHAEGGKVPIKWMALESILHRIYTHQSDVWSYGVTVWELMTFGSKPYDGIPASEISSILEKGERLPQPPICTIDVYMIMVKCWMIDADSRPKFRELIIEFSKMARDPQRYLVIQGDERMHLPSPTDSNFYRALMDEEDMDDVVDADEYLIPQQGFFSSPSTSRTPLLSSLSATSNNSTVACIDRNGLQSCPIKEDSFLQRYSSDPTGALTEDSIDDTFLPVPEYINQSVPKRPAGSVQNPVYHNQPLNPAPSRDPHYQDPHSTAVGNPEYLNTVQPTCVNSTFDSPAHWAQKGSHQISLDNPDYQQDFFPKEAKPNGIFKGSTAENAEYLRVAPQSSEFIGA
Follistatin-related protein 3 (Homo sapiens), sequence (O95633 whole entry, looked up): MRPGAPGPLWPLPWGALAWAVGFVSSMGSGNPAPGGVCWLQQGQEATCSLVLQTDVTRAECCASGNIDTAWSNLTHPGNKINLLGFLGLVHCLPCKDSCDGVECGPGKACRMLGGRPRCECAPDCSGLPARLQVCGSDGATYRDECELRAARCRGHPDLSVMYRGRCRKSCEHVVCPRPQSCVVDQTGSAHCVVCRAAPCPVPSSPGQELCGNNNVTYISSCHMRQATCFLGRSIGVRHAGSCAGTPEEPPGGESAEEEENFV
Torsin-1A-interacting protein 1 (Homo sapiens), sequence (Q5JTV8 whole entry, looked up): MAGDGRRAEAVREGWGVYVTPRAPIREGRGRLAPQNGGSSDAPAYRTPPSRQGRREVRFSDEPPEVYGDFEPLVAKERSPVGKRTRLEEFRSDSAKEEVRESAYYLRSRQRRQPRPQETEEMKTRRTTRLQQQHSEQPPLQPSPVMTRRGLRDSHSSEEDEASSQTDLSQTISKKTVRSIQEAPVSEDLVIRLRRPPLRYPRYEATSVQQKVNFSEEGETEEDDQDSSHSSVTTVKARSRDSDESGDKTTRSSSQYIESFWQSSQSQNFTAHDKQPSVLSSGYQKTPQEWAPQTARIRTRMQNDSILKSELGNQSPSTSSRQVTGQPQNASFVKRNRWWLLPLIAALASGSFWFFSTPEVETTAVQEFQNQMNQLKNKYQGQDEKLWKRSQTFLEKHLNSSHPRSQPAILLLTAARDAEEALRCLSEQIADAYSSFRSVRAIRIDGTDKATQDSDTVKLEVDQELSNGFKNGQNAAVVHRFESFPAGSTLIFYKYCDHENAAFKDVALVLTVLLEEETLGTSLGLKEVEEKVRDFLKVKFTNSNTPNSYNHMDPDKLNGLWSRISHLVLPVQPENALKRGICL
Fibroblast growth factor 10 (Homo sapiens), sequence (O15520 whole entry, looked up): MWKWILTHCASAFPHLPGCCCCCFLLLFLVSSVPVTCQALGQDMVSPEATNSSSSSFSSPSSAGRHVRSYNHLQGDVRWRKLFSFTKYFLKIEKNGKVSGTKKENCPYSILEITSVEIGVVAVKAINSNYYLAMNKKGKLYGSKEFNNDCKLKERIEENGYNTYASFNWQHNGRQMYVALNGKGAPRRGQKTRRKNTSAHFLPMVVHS

With `CCOC(=O)[C@H](Cc1ccccc1)NC(=O)CCC1CC(OC(=O)NCc2cccc3ccccc23)CC2(CCCC(COC(=O)NCCOc3ccccc3)O2)O1` (stereo not given in full), the composite z-score in assay [1] was 1.2; in assay [2] it was -0.351; in assay [3], -0.477; in [5], 0.441; in assay [6], 0.974; in assay [7], 0.575. Also, the composite z-score came out at 0.579 in assay [8]; 0.504 in [9]; 0.011 in [10]; 1.35 in [11]; 0.628 in assay [13]; 0.653 in assay [14]. Besides, the composite z-score is -0.378 in assay [15]; -0.176 in assay [16]; -0.493 in assay [17]; -0.347 in assay [18]; 0.166 in assay [19]; 0.594 in assay [20]. Moreover, the z-score in assay [4] is -1.82 (inactive); in assay [12] it was -0.795.
As to `CCc1cc2c(nc1CC)CCN(CCC(C)=NOC[C@@H](C)[C@H](OCc1ccccc1)C(C)C)C2`, the composite z-score was -0.482 in assay [1]; -0.375 in assay [2]; -0.244 in assay [3]; -1.58 in [5]; -1.04 in assay [6]; -0.812 in [7]. Further, the composite z-score in [8] was -1.28; in assay [9] it was -1.06; in [10] it was -0.187; in assay [11], -0.461; in assay [13] it was -0.964; in assay [14], -1.3. Also, the composite z-score was -0.139 in [15]; -0.247 in [16]; -0.0035 in assay [17]; -0.411 in [18]; -0.667 in [19]; -0.86 in [20]. The z-score in assay [4] was -1.3 (inactive); in [12] it was -1.14.
Consider `C#CCCCON=C1C[C@@H](O)[C@@H](O)[C@@H]2[C@@H]3C(=O)N(CC)C(=O)[C@@H]3CC[C@H]12`, for which the composite z-score in assay [1] was 0.581; in assay [2], -0.189; in assay [3], -0.267; in [5], 0.301; in assay [6] it was -0.396; in assay [7] it was 0.285. The composite z-score in assay [8] was -0.331; in [9], 0.209; in assay [10] it was -0.124; in assay [11], 0.51; in [13], 0.278; in assay [14], -0.0398. Moreover, the composite z-score in assay [15] was -0.304; in assay [16] it was -0.089; in [17], -0.307; in assay [18], -0.353; in assay [19], 0.779; in [20] it was 0.573. The values for the z-score in [4] and in assay [12] were 0.385 (inactive) and -0.0718, respectively.
On to `COC(=O)[C@H](C)NC(=O)CCC1CC(OC(=O)NCCc2ccc(F)cc2)CC2(CCCC(COC(=O)NCCOc3ccccc3)O2)O1` (stereo not given in full), for which the composite z-score was 0.612 in assay [1]; -0.244 in [2]; -0.224 in assay [3]; 0.762 in assay [5]; 1.01 in [6]; 0.538 in assay [7]. The composite z-score was 0.781 in assay [8]; 0.652 in [9]; -0.455 in [10]; 1.36 in [11]; 0.781 in assay [13]; 1.55 in assay [14]. Also, the composite z-score was 0.236 in [15]; 0.055 in assay [16]; 0.123 in assay [17]; -0.109 in assay [18]; 0.928 in [19]; 0.837 in assay [20]. The values for the z-score in [4] and in assay [12] were 0.587 (inactive) and -0.213, respectively.
Take `CC(CCN1CCCCc2nc(C)c(C)cc21)=NOC[C@@H](O)[C@H]1O[C@@H]2OC(C)(C)O[C@@H]2[C@H]1O`: the composite z-score in assay [1] is 0.577; in assay [2] it was -0.32; in [3] it was -1.02; in assay [5] it was 0.313; in assay [6] it was 0.397; in assay [7], 0.774. The composite z-score in assay [8] is 0.718; in assay [9], 0.874; in assay [10] it was -0.0196; in [11] it was -0.902; in [13], 1.39; in [14], -0.554. For the same compound, the composite z-score in assay [15] is -1.3; in assay [16] it was -0.124; in assay [17] it was -0.0626; in assay [18], 0.0254; in [19], -0.219; in assay [20], 0.969. In addition, the z-score is 0.595 (inactive) in assay [4] and 0.0388 in [12].
